These results are taken from PubChem BioAssay (NCATS).

A short description of experiment [1]: Identifying Small Molecule Inhibitors of Pancreatic Cancer Stem Cells (SN12C, Spheroid) (AID 1259360).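 Further: 100% = DMSO-treated cells and 0% = wells without cells.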 The settings on record: Potency: SN12C spheroid viability. Summed up: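 Viability is scored by CellTiter-Glo luminescence 48 h after dosing, expressed as percent activity against vehicle and no-cell references. Spheroid formats rely on cells cultured 14 days in stem cell media beforehand.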

Experiment [2] is described as follows: Identifying Small Molecule Inhibitors of Pancreatic Cancer Stem Cells (Panc1, Adherent) (AID 1259362).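 Further: compound exposure lasted 48 h before the viability read; plate controls were DMSO-treated cells for no effect and cell-free media wells for full effect.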 The note with it: Potency: viability. Summed up: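 Endpoint: ATP-based luminescence, 48 h drug exposure. Bortezomib at 9.2 uM final as full-kill control; DMSO vehicle as negative control; activity normalized between vehicle and cell-free wells.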
Experiment [3] can be described thus: P-glycoprotein substrates identified in KB-8-5-11 adenocarcinoma cell line, qHTS therapeutic library screen (AID 1346987). Further: nearly all actives have a fitted effect of over 65% in size. Put shortly:
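Luminescence from CellTiter-Glo, read 5 min after addition, quantified survival of KB-8-5-11 (P-gp-overexpressing) cells exposed to compounds for 72 h. AC50 was derived from concentration-response curves.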
On the technique in general: Quantitative high-throughput screening tests each substance at several concentrations.

A short description of experiment [4]: High-throughput drug toxicity screening in the BPDCN cell line Cal-1 (AID 1224825; call rule not given here). The note with it: Cal-1 BPDCN cell viability, qHTS; at 45.8 µM (top of the series) unless noted. Summed up: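 Percent activity derived from CellTiter-Glo luminescence, scaling DMSO to 100% and 9.2 uM final bortezomib to 0%. BPDCN Cal-1 cells (500/well, RPMI plus 10% FBS) incubated with compounds 48 hours at 37C before reading.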

Experiment [5] in a line: qHTS assay for measurement of the activity of small molecule inhibitors on Zika virus induced Caspase-3 activity in human iPSC derived neural progenitor cells (hNPCs) (AID 1224857). Further: nearly all actives have a fitted effect of over 65% in size. Further: potency means the concentration at half of the fitted maximal effect. Summed up: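 Caspase-3/7 induction by a 6-hour ZIKV infection was quantified with a luminescent Caspase-Glo 3/7 reagent incubated 30 minutes at room temperature. Compounds were preincubated with hNPCs for 1 hour; inhibition was calculated against uninfected and infected control wells.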

Experiment [6] is described as follows: qHTS assay for measurement of the activity of small molecule inhibitors on Zika virus induced Caspase-3 activity in human astrocytoma cells (AID 1224859). Further: potency means the concentration at half of the fitted maximal effect. Put shortly: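 In SNB-19 cells plated at 250 cells/well and grown 16-20 h, compounds were applied 1 h before ZIKV (2 FFU/cell). Six hours later caspase-3/7 luminescence was recorded.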
The nature of experiment [7]: qHTS Screen of the MIPE 4.0 Collection Against Ewings Sarcoma (RDES) (AID 1259252). Further: nearly all actives have a fitted effect of over 35% in size. Further: potency means the concentration at half of the fitted maximal effect. Put shortly: (§1)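 After a 4 h attachment period in RPMI/5% FBS, cells were pin-dosed with test compounds; DMSO served as negative and 9.2 uM bortezomib (final) as positive control. Luminescent CellTiter-Glo signal at 48 h defined viability.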
Experiment [8] is described as follows: qHTS Screen of the MIPE 4.0 Collection Against Ewings Sarcoma (EW8) (AID 1259255). Further: nearly all actives have a fitted effect of over 35% in size. Further: potency means the concentration at half of the fitted maximal effect.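 On viability: 100% = DMSO-treated cells and 0% = medium-only wells without cells.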 Put shortly: as §1
Experiment [9] can be described thus: qHTS Screen of the MIPE 4.0 Collection Against Ewings Sarcoma (TC32) (AID 1259256). Further: nearly all actives have a fitted effect of over 45% in size. Further: potency means the concentration at half of the fitted maximal effect. Summed up: as §1
Experiment [10] can be described thus: Identifying Small Molecule Inhibitors of Pancreatic Cancer Stem Cells (SN12C, Adherent) (AID 1259358).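 Further: cell survival measured after 48 h of compound exposure.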 Put shortly: (§2)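 Adherent (2D) versus sphere (3D) formats; spheres generated 14 d in SCM beforehand. Compound transferred by pin tool after 4 h, 48 h incubation, CellTiter-Glo endpoint.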
Experiment [11] in a line: Identifying Small Molecule Inhibitors of Pancreatic Cancer Stem Cells (A278, Adherent) (AID 1259361). Further: nearly all actives have a fitted effect of over 35% in size.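 On viability (% of control): 100% = DMSO-treated cells and 0% = cell-free media-only wells.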 Summed up:
as §2

Experiment [12] can be described thus: P-glycoprotein substrates identified in KB-3-1 adenocarcinoma cell line, qHTS therapeutic library screen (AID 1346986). Further: nearly all actives have a fitted effect of over 60% in size. Put shortly:
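Viability read by CellTiter-Glo after 72 h compound exposure in dose-response of KB-3-1 and KB-8-5-11 (P-gp-high) cells. Hits needed AC50 < 10 uM, >50% maximum response and curve class -1.1 to -2.4. Cherry-picks retested ± tariquidar, including pcDNA/MDR-19 HEK-293 pair.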

A short description of experiment [13]: qHTS Screen of the MIPE 4.0 Collection Against Ewings Sarcoma (TC71) (AID 1259253). Further: nearly all actives have a fitted effect of over 40% in size. Further: potency means the concentration at half of the fitted maximal effect. Summed up:
as §1

Experiment [14] can be described thus: qHTS assay to identify small molecule inhibitors of chordoma cells - UCH-1 (AID 1259355). Further: on the % scale 0 is the no-effect control and ±100 the full control effect; nearly all actives have a fitted effect of over 55% in size. Put shortly:
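800 cells/well, overnight attach; compounds pinned at 15 concs, then auranofin/camptothecin/doxorubicin/rubitecan/topotecan combo added; 48hr 37 C, 5% CO2; CellTiter-Glo, 30min RT, luminescence.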

Experiment [15] in a line: Natriuretic polypeptide receptor (hNpr1) antagonism - Pilot counterscreen GloSensor control cell line (AID 1347045; calls by dose curve; further: on the % scale 0 is the no-effect control and ±100 the full control effect). Summed up:
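Cells were first seeded and incubated overnight at 37C, then loaded with 2% GloSensor substrate for 2 h. Compounds were added for 30 min at room temperature, followed by a baseline read, 50 uM SNP and a final read after 20 min.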

Experiment [16] is described as follows: High-throughput drug toxicity screening in the BPDCN cell line Gen2.2 (AID 1224824; call rule not given here;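 further: cells exposed to compounds for 48 h before reading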). The settings on record: Gen2.2 BPDCN cells; at 45.8 µM (top of the series) unless noted. Summed up: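 Gen2.2 cells (500/well) in phenol red-free RPMI with 10% FBS were exposed to compounds for 48 h at 37 °C, 5% CO2. Viability was read by CellTiter-Glo luminescence and normalized to DMSO (100%) and 9.2 uM bortezomib (0%).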

The nature of experiment [17]: qHTS assay to identify small molecule inhibitors of chordoma cells - UCH-2 (AID 1259356). Further: on the % scale 0 is the no-effect control and ±100 the full control effect.

Where “and” joins values, the source holds several entries; their conditions need not be identical. Identical values can stand only once. Inconclusive results are not listed. Some structures have more than one record in an assay (separate samples or runs), and their calls can disagree. Calls of active or inactive are those of the source. Unless noted, the call rests on the fitted dose curve; in most records, active means well fitted curve in the direction sought with a large enough effect; inconclusive means small, poorly fitted or top-dose-only effect, or another doubt; inactive means no such curve, though single readings can be large; an effect the other way counts as inactive or inconclusive.

For `C/C(=C\C(=O)Nc1ccccc1C(=O)O)c1ccc2ccccc2c1`, the Potency result in experiment [1], in [2] and in [3] was “inactive” in each case.
With `O=c1[nH]c(-c2ccc(C(F)(F)F)cc2)nc2c1CSCC2`, the viability (% of control) in experiment [4] worked out at 114%. Moreover, the Potency entry in experiment [5], in experiment [6], in experiment [10], in [1], in experiment [2] and in [12] was “inactive” throughout. The Potency result in experiment [3] was “inactive”. Further, the Potency is 23.5 µM (active) in experiment [7], 20.9 µM (active) in experiment [8] and 23.5 µM (active) in experiment [9]. The IC50 (viability decrease) result in [11] is “inactive”.
Consider `CCOC(=O)C1=C[C@@]2(CC)CCCN3CCc4c(n1c1ccccc41)[C@H]32`, for which the Potency entry in [10] and in experiment [1] was “inactive” each time. Moreover, the IC50 (viability decrease) entry in experiment [11] is “inactive”.
In the case of `C1COC(NC(C2CC2)C2CC2)=N1`, the viability (% of control) in experiment [4] was determined as 53.6%. The Potency result in [5], in [6], in [7], in [13], in experiment [8] and in [9] was “inactive” each time. Besides, the Potency entry in experiment [14], in experiment [12] and in experiment [3] was “inactive” each time. Further, the result in [15] was inactive.
For the molecule `COc1ccc(CC2=NN3C([C@@H](CCc4ccccc4)[C@@H](C)O)=NC(C)C3C(=O)N2)cc1OC` (some centres undefined), in [16], the cell viability, % of control (lower = more cytotoxic) was 276%. Moreover, the viability (% of control) in experiment [4] was found to be 115%. In addition, the Potency in experiment [5] is 9.35 µM (active). For the same molecule, the Potency entry in [7], in [8], in experiment [9], in [1], in [2] and in [3] was “inactive” throughout. In addition, the IC50 (viability decrease) in [11] is 23.5 µM (active).
Take `Cn1cc(-c2ccc3nnc(C(F)(F)c4ccc5ncccc5c4)n3n2)cn1`: the viability (% of control) in experiment [4] is 64.2%. Further, the Potency result in experiment [5], in experiment [6], in experiment [10] and in experiment [3] was “inactive” throughout. For the same molecule, in experiment [9], the Potency was 0.833 µM (active). For the same molecule, the IC50 (viability decrease) result in experiment [11] is “inactive”.
`O=C(O)COCCN1CCN(C(c2ccccc2)c2ccc(Cl)cc2)CC1` (centres undefined): the viability (% of control) in [4] was found to be 124%. Besides, the Potency result in [5], in experiment [7], in experiment [13], in experiment [8], in experiment [9] and in [14] was “inactive” throughout. The Potency result in experiment [3] is “inactive”. The molecule was classed as inactive in [15].
Turning to `O=C(O)CCc1ccc(NCc2cccc(Oc3ccccc3)c2)cc1`, in experiment [4], the viability (% of control) amounted to 108%. Besides, the Potency result in [5], in [7], in experiment [8], in [9], in experiment [10] and in experiment [1] was “inactive” each time. Moreover, the Potency result in experiment [2] and in experiment [3] was “inactive” each time. For the same molecule, the IC50 (viability decrease) entry in experiment [11] was “inactive”.
On to `Nc1ccc(S(=O)(=O)Nc2ccnn2-c2ccccc2)cc1`, for which the viability (% of control) in experiment [4] was 115%. Besides, the Potency result in experiment [5], in [6], in [7], in [8], in experiment [9] and in experiment [14] was “inactive” throughout. For the same molecule, the Potency result in experiment [3] was “inactive”. Also, the call in experiment [17] and in experiment [15] was inactive.
Regarding `CC(C=CC1=C(C)CCCC1(C)C)=CC=CC(C)=CC(=O)O`, the viability (% of control) in experiment [4] was 39.4% and 7.95%. Also, the Potency result in experiment [5], in experiment [6], in experiment [12] and in experiment [3] was “inactive” in each case. The Potency was 23.5 µM (active) in [7]; 20.9 µM (active) and 9.35 µM (active) in experiment [8]; 20.9 µM (active) and 3.72 µM (active) in [9].
As to `CCOc1ccc(Cc2cc([C@@H]3O[C@H](CO)[C@@H](O)[C@H](O)[C@@H]3O)ccc2Cl)cc1`, the viability (% of control) in experiment [4] stood at 19.9%. Also, the Potency entry in experiment [5], in experiment [8], in [1] and in experiment [3] was “inactive” in each case.
As for `COCC(=O)NCC=Cc1ccc2ncnc(Nc3ccc(Oc4ccc(C)nc4)c(C)c3)c2c1`, the cell viability, % of control (lower = more cytotoxic) in experiment [16] is 222%. For the same molecule, the viability (% of control) in [4] is 20.7%. The Potency entry in experiment [5] was “inactive”. Further, in [7], the Potency was 20.9 µM (active). Moreover, the IC50 (viability decrease) in experiment [11] is 20.9 µM (active).
Turning to `COc1nc(-c2ccc3c(c2)OCO3)n(-c2ccc(NC(=O)CSc3ccccc3)cc2)n1`, the viability (% of control) in experiment [4] is 116%. Moreover, the Potency entry in experiment [5], in [6], in [8], in experiment [10], in experiment [1] and in experiment [3] was “inactive” in each case.
For the molecule `C[C@]12CCC(=O)C=C1CC[C@@H]1[C@@H]2[C@@H](O)C[C@@]2(C)[C@H]1CC[C@]2(O)C(=O)CO`, the Potency result in [5], in experiment [1] and in experiment [2] was “inactive” in each case.
`O=C(OCC#CCSc1nnc(-c2ccc3ccccc3c2)o1)c1cc2ccccc2s1`: the Potency entry in experiment [10] and in experiment [1] was “inactive” each time.
In the case of `c1ccc(-c2nn3c(c2-c2ccnc4cc(OCCN5CCOCC5)ccc24)CCC3)nc1`, in [16], the cell viability, % of control (lower = more cytotoxic) was found to be 857%. The viability (% of control) in [4] was 73.1%. Besides, the Potency entry in experiment [5], in experiment [10], in experiment [2] and in experiment [12] was “inactive” in each case.
As to `NCCc1ccc(O)c(O)c1`, in experiment [4], the viability (% of control) worked out at 25%. Further, the Potency result in [5], in [6], in experiment [7], in experiment [14] and in [3] was “inactive” throughout. In addition, the Potency in [13] was 16.6 µM (active); in [8] it was 16.6 µM (active); in [9], 1.66 µM (active). Besides, in experiment [15], the molecule was classed as inactive.
Consider `Cc1[nH]c(=O)c(C#N)cc1-c1ccc2nccn2c1`, for which the viability (% of control) in experiment [4] came out at 95.5%. Also, the Potency entry in experiment [5] was “inactive and 7.43 µM (active)”; in experiment [6] it was “inactive and 4.69 µM (active)”. The Potency entry in experiment [7], in experiment [13], in experiment [8], in experiment [9], in [14] and in experiment [10] was “inactive” each time. The Potency entry in experiment [1] and in [3] was “inactive” throughout. In [11], the IC50 (viability decrease) entry is “inactive”. The call in experiment [15] was inactive.
